# Vif-APOBEC3G blk: inhibitors of Vif-APOBEC3G interaction; Potency, µM (top dose mostly 46.1 µM), inactives show at the top dose activity, negative = active, usual class: inhibitors; 410,000 compounds, 0.076% hits; HeLa A3G-eYFP + Vif (tagged APOBEC3G with the HIV-1 protein that degrades it), YFP fluorescence, overnight; AID 602310; also: % is scaled to controls: 0 for no effect and ±100 for the full control effect; nearly all actives have a fitted effect of over 60% in size
# Target sequence (Q9HC16 whole entry, looked up): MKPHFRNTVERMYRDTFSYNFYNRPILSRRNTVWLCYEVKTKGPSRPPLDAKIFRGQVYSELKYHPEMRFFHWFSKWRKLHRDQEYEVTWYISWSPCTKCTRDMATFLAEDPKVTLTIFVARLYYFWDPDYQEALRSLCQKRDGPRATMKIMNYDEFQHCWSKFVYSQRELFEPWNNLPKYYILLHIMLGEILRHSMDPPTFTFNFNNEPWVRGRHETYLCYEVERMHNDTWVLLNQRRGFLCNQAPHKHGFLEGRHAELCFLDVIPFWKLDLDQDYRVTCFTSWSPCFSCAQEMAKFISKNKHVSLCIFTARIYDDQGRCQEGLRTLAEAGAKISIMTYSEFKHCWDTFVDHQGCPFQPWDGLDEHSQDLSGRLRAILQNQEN
#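 HeLa cells stably expressing Vif and C-terminally eYFP-tagged A3G, seeded overnight at 37 deg C, then exposed to compound by pintool overnight at 37 deg C. Rise in yellow fluorescence (Ex 488/Em 500-530, Acumen) marks blocked Vif-driven A3G degradation.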
# Vif-APOBEC3F blk: inhibitors of Vif-A3F interaction; HeLa A3F-eYFP + Vif (tagged APOBEC3F with the HIV-1 protein that degrades it), YFP fluorescence increase; Potency, µM (highest dose often 46.1 µM), for inactives: top-dose activity, negative = active; 390,000 compounds, 0.2% hits; AID 602313; also: % of control where 0% means no effect; nearly all actives have a fitted effect of over 65% in size
#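 HeLa cells stably expressing A3F-eYFP plus Vif, plated and incubated overnight at 37 deg C, then exposed to compounds overnight at 37 deg C. Blocked degradation read as raised yellow fluorescence (Ex 488/Em 500-530).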
# PINK1 expr mod: changes PINK1 expression. PINK1 immunofluorescence, high-content cytometry, 24 h. 410,000 compounds, 0.2% hits. Potency, µM (series often up to 76.6 µM), for the others: at the top dose activation (PINK1 increase), hits mostly activators. AID 624263; active = well fitted activation curve with a large enough effect; inconclusive = small, poorly fitted or top-dose-only effect; cell line not stated here; also: % of control where 0% means no effect; nearly all actives have a fitted effect of over 65% in size
#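 Readout is PINK1 immunofluorescence, quantified alongside mitochondrial, cell and nuclear markers by laser-scanning microplate cytometry. Cells from a stable line were exposed to compound titrations (5 concentrations) for 24 hours, with CCCP controls.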
# Epigenetic reg: regulators of epigenetic silencing causing reporter derepression in mouse cells. 280,000 compounds, 0.2% hits. Potency, µM (top dose mostly 53.9 µM), without a hit: top-dose GFP activation, actives largely listed as activators. murine LDR cells, GFP reporter derepression, 30 h; also: % of control where 0% means no effect; nearly all actives have a fitted effect of over 60% in size
#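 In this reporter-derepression format, murine cells bearing a silenced integrated CMV-GFP locus incubate with test compound (30 h, 37 C), then are washed and imaged; fluorescent objects of 20–120 um count as induced cells.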
# * hit, by the source's call; i = inactive; ? = inconclusive; . = no result shown; [ ] = dose if it differs, or a comment. A selection: hits, their analogues and other compounds. The true share with any hit is near 0.52%. Unless noted, calls follow the shape of the dose curve; as a rule, active = well fitted curve in the direction sought with a large enough effect; inconclusive = small, poorly fitted or top-dose-only effect, or another doubt; inactive = no such curve, though single readings can be large; an effect the other way counts as inactive or inconclusive. Potency is read from the fitted curve at half-maximal effect.
SMILES,Vif-APOBEC3G blk,Vif-APOBEC3F blk,PINK1 expr mod,Epigenetic reg
CCOC(=O)N1CCc2c(sc3c2c(=O)n(-c2ccc(F)cc2)c(=O)n3CC(=O)c2ccc(Cl)cc2)C1,-17.0%,?,0.5%,15.8µM*
Cc1cc(NC(=O)/C(C#N)=C\c2ccc(-c3ccc(SC(F)F)cc3)o2)n(-c2ccccc2)n1,?,10µM*,?,.
COc1cccc(CNC(=O)c2c(OC)cc(=O)n3c2CCN(C(=O)c2ccoc2C)CC3)c1,.,.,0.3%,.
Cc1oc(-c2cccc(C(F)(F)F)c2)nc1CN1CCC[C@H]1CO,8.2%,0.0%,0.1%,0.1%
Cc1csc(NC(=O)c2sc3nc(-c4cccs4)ccc3c2N)n1,?,22.4µM*,.,?
COc1ccccc1NS(=O)(=O)c1cc([N+](=O)[O-])ccc1N/N=C/c1c[nH]c2ccccc12,11.2µM*,11.2µM*,17.1%,?
Fc1ccc(F)c(C2=NNC(=Nc3ccccc3F)SC2)c1,-16.1%,-3.9%,35.5µM*,2.7%
CCN1CCN(Cc2ccc(NC(=O)c3ccc(C)c(/C=C/c4cnc(Nc5cc(N6CCNCC6)nc(C)n5)cn4)c3)cc2C(F)(F)F)CC1,?,31.6µM*,-0.8%,.
O=C(Nc1cccc([N+](=O)[O-])c1)c1cc2ccccc2cc1O,2.8%,-6.1%,2.51µM*,0.0%
CCCCCCN1C[C@H](O)[C@@H](n2cc(-c3ccc(F)cc3)nn2)C[C@@H]1c1ccc(Cl)cc1,-10.7%,?,15.8µM*,.
Cc1ccc(C(=O)Nc2cccc(-c3nc(CNC(=O)c4cccc(C)c4C)c(C)o3)c2)s1,.,.,0.7%,.
CN(C)c1ccc(/C=C/c2ccnc3ccc(I)cc23)cc1,8.91µM*,.,2.1%,.
COCc1ccc(CN2CCOc3c(cc(-c4cc(C)c5cccc(OC)c5n4)cc3OC)C2)o1,.,.,-0.4%,.
CC(C)NC(=O)c1cc(-c2ccc(Br)cc2)on1,2.9%,-6.5%,10µM*,-1.0%
COc1ccccc1C(=O)Nc1nc(-c2ccc(Br)cc2)ns1,2.1%,-1.8%,1.0%,-3.2%
NC(=O)CC(NC(=O)Cc1ccc(Br)cc1)c1ccc(NCC2CC2)c([N+](=O)[O-])c1 (stereo not given),-15.7%,4.6%,0.3%,-3.1%
CN(C)c1ccc(/C=C/c2ccnc3ccc([N+](=O)[O-])cc23)cc1,1.4%,.,-0.5%,.
CC1=CN2C(=N)/C(=C/c3ccco3)C(=O)N=C2S1,-6.6%,-15.8%,-0.4%,-1.9%
Cn1c(-c2ccncc2)nc2cc(C(=O)N[C@H]3CCCCNC3=O)cc(NC(=O)C3CCC3)c21,.,.,0.4%,.
CCN(CC)c1ccc(/C=C(\C#N)c2nc(-c3cccs3)c(NC(C)=O)s2)cc1,.,.,.,1.58µM*
CCN1CCS/C1=C/C=C/C1=[N+](CC)CCS1,-0.2%,-1.1%,15.8µM*,-1.8%
CCN1/C(=C/c2ccc3cc(C)cc(C)c3[n+]2CC)Sc2cc(C)ccc21,?,5.1%,0.0%,15.8µM*
COc1ccc2[nH]c3c(c2c1)CCNC3c1ccc([N+](=O)[O-])o1 (stereo not given),?,25.1µM*,13.5%,.
Cc1ccc(C)c(NC(=O)N2CCN(c3nnc(C)c4c(C)n(-c5ccccc5)nc34)CC2)c1,.,.,2.0%,0.0%
COc1ccc(-n2c(O)c(/C=N/NS(=O)(=O)c3ccc(C)c([N+](=O)[O-])c3)c3ccccc3c2=O)cc1OC,3.55µM*,12.6µM*,3.5%,4.6%
SMILES,Vif-APOBEC3G blk,Vif-APOBEC3F blk,PINK1 expr mod,Epigenetic reg
COc1cc(/C=N/NS(=O)(=O)c2ccc(C)c([N+](=O)[O-])c2)cc([N+](=O)[O-])c1O,1.5%,2.5%,0.2%,.
Cc1ccc(C(=O)C[n+]2ccc3ccccc3c2)cc1,-2.0%,-7.5%,-1.7%,-4.1%
COc1ccccc1N1CCN(c2nc(CNC(=O)C3CCOC(C)(C)C3)nc3ccccc23)CC1 (stereo not given),.,.,3.0%,.
Cc1cnc(C)c(-c2cccc3c2OC(CNC(=O)/C=C/c2ccc(F)c(F)c2)C3)n1 (stereo not given),.,.,5.9%,.
Cc1ccc2c(C)nc(Nc3nc(CSc4nc5ccccc5[nH]4)cc(=O)[nH]3)nc2c1,-1.0%,1.2%,-0.1%[38.3 µM],35.5µM*
Cc1ccnn1CC(=O)N1CCOc2c(cc(-c3ncc(C(F)(F)F)cc3Cl)cc2OCC2CCCO2)C1 (stereo not given),.,.,0.6%,.
COc1ccc(-c2cc(C(F)(F)F)c(C#N)c(SCC(=O)Nc3ccccc3F)n2)cc1,-5.3%,0.9%,-1.4%,2.9%
COc1ccc(NCc2cc3cc4c(cc3n(CC(=O)Nc3cc(C)ccc3C)c2=O)OCCO4)cc1,?,12.6µM*,10.0%,11.4%
Cc1nc(NCc2ccc3nsnc3c2)sc1-c1ccn(C)n1,.,.,1.8%,.
Cc1cc(-c2ccccc2)nc(N/N=C/c2ccccc2F)n1,-6.7%,22.4µM*,4.2%,.
COc1ccc(C(=O)N/N=C/c2cc(Br)ccc2O)cc1OC,-29.7%,11.2µM*,5.0%,-1.0%
COCCCNc1nc2ccccc2nc1NS(=O)(=O)c1ccccc1,0.7%,22.4µM*,0.4%,1.3%
COc1ccc(OC)c(NC(=O)c2sc3nc(Cc4ccccc4)cc(C(F)(F)F)c3c2N)c1,-0.5%,10µM*,?,-1.0%
Cc1ccc(-c2cc(-c3ccco3)c3c(N)c(C(=O)NN)oc3n2)cc1,?,11.2µM*,1.8%,10.9%
O=C(NCC1CCC2(CCN(Cc3cnn(-c4ccc(F)cc4)c3)CC2)O1)c1ccccc1 (stereo not given),.,.,0.2%,.
CCN(CC)c1cc(C)c(/C=C/c2ccnc3ccccc23)cc1C,?,.,0.0%,.
CCOc1ccc(NC(=O)/C(C#N)=C/c2ccc(N3CCCC3)c(C)c2)cc1,3.98µM*,2.51µM*,?,1.3%
CCOC(=O)c1ccc(NC(=S)Nc2cccc(N)n2)cc1,4.2%,-32.9%,3.1%,-6.0%
CN1/C(=C\C=C2/C(=O)Oc3ccccc3C2=O)C(C)(C)c2ccccc21,6.6%,?,12.6µM*,14.1µM*
COC(=O)c1cc(CNC(=O)c2cccc(N(C)C)c2)cc(NC(=O)c2ccccc2Cl)c1,.,.,-0.8%,.
CCN1CCc2c(sc(N)c2C#N)C1,-5.5%,-0.1%,1.1%,-0.8%
CC(=O)c1cccc(NC(=S)N2CCc3ccccc32)c1,4.0%,0.0%,-1.1%,.
COC(=O)c1cc(Nc2nc3ccccc3nc2NS(=O)(=O)c2ccc(C)cc2)ccc1Cl,-7.4%,11.2µM*,0.0%,13.2%
O=C(NCCc1ccccn1)c1cnn(-c2ncc3c(n2)-c2ccccc2CC3)c1C1CC1,.,.,-0.6%,.
Cc1oc(-c2cccc(C(F)(F)F)c2)nc1CN1CCOCC1,3.6%,8.0%,2.2%,11.2µM*
C=CCn1c(SCC(=O)N2CCN(c3ccccc3)CC2)nnc1-c1ccco1,1.0%,12.2%,-2.6%,0.0%
CCc1ccc(/C=C2/SC(N3CCOCC3)=NC2=O)cc1,-3.9%,-1.6%,-0.3%,0.1%
O=C(N/N=C/c1ccccn1)c1sc2ccccc2c1Cl,-6.1%,-7.5%,-1.7%,?
Cc1cccc2cc(C#N)c(SCC(=O)Nc3ccccc3N3CCOCC3)nc12,-11.4%,-11.8%,20.1%,-2.0%

# Screening results (PubChem)
